Our source for the binding signal values is publication PMC7862700, “An all-to-all approach to the identification of sequence-specific readers for epigenetic DNA modifications on cytosine”.

What all share (test): DAPPL (digital affinity profiling via proximity ligation, sequencing); 10 mM Tris-HCl pH 7.5, 50 mM NaCl, 1 mM DTT, 4% glycerol, room temperature, 30 min; GST-TFs on glutathione beads, 16-mer random dsDNA library, 0.1% formaldehyde crosslink after washing; high values mean tight binding
One test addresses T1, FEV (Homo sapiens, UniProt Q99581 1-238).
T1 sequence: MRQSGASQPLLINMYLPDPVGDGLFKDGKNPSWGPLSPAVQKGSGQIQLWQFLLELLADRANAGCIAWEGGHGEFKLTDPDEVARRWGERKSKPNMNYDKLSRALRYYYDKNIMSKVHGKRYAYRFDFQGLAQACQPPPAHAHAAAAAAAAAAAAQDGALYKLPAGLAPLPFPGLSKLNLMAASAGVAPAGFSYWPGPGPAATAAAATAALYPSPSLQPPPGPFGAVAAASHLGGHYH
As to conditions: protein: recombinant; tags: N-terminal GST; dsDNA, one strand shown. The method in brief: (§1)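 Human transcription factors fused to GST were expressed in yeast, captured on glutathione beads, given DNA barcodes and pooled with a GST-only negative control. Pools were incubated with 200 nmole of a 16-mer random double-stranded DNA library in Tris/NaCl/DTT/glycerol buffer at room temperature for 30 min. They were then washed, crosslinked with 0.1% formaldehyde, proximity-ligated (BsaI/T4 ligase, 1 h, 37 °C), PCR-amplified and sequenced on an Illumina NextSeq500. Binding signal is each 6-mer's read frequency for a factor divided by its frequency for the GST control.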

In a further test the target is ETV5 (Homo sapiens, UniProt P41161 1-510). As to conditions: protein: recombinant; tags: N-terminal GST; dsDNA, one strand shown. The method in brief:
as §1

The next test concerns the target HSF1 (Homo sapiens, UniProt Q00613 1-529). As to conditions: protein: recombinant; tags: N-terminal GST; chain copies: 3; dsDNA, one strand shown. The method in brief:
as §1

Another test concerns the target T2, SPIC (Homo sapiens, UniProt Q8N5J4 1-248).
T2 sequence: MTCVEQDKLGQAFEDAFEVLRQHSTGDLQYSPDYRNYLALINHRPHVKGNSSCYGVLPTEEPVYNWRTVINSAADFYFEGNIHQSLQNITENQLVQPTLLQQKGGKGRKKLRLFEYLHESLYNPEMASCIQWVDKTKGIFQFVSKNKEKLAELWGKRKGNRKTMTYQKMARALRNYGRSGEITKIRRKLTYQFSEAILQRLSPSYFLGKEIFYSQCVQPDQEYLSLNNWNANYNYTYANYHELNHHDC
As to conditions: protein: recombinant; tags: N-terminal GST; dsDNA, one strand shown. An outline of the steps: as §1

Another test has as its target ELF4 (Homo sapiens, UniProt Q99607 1-663). As to conditions: protein: recombinant; tags: N-terminal GST; dsDNA, one strand shown. The method in brief:
as §1

In the next test the target is T3, ELK4 (Homo sapiens, UniProt P28324-2 1-405).
T3 sequence: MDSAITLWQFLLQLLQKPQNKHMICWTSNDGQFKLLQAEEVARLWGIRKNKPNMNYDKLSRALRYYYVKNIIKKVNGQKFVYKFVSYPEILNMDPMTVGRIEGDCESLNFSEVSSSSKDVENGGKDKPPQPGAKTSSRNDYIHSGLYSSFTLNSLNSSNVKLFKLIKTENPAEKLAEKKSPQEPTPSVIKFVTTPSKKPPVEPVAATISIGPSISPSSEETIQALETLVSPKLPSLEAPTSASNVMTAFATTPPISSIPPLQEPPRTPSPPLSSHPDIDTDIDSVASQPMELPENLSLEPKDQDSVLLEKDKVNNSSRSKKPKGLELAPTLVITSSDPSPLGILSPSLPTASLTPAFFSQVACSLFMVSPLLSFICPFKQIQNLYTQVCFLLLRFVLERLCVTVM
As to conditions: protein: recombinant; tags: N-terminal GST; dsDNA, one strand shown. The method in brief: as §1

Another test addresses T4, ETV2 (Homo sapiens, UniProt O00321 1-342).
T4 sequence: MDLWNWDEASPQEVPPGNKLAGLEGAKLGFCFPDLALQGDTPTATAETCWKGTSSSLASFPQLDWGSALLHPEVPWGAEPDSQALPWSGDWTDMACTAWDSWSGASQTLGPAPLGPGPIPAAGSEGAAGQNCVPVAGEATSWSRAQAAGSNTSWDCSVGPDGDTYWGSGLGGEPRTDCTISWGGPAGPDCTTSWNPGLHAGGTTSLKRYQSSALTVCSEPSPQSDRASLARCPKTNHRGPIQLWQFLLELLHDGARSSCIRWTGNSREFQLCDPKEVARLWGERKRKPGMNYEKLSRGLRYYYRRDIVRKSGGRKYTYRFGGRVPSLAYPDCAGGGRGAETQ
As to conditions: protein: recombinant; tags: N-terminal GST; dsDNA, one strand shown. An outline of the steps:
as §1

The target of another test is T5, ELF3 (Homo sapiens, UniProt P78545 1-371).
T5 sequence: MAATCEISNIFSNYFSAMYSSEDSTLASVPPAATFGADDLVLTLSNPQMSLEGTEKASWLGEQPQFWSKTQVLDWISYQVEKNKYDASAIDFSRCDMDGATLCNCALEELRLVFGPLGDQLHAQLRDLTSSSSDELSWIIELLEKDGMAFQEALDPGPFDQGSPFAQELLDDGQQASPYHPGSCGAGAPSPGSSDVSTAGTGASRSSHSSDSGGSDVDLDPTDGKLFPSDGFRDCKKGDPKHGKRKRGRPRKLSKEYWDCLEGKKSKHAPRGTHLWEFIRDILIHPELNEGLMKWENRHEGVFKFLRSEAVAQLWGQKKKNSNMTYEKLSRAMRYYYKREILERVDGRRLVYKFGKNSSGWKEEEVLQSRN
As to conditions: protein: recombinant; tags: N-terminal GST; dsDNA, one strand shown. The method in brief:
as §1

The next test concerns the target CRX (Homo sapiens, UniProt O43186 1-299). As to conditions: protein: recombinant; tags: N-terminal GST; dsDNA, one strand shown. The method in brief: as §1
In a further test the target is ETV1 (Homo sapiens, UniProt P50549 1-477). As to conditions: protein: recombinant; tags: N-terminal GST; dsDNA, one strand shown. The method in brief:
as §1

The next test has as its target T6, ERF (Homo sapiens, UniProt P50548 1-548).
T6 sequence: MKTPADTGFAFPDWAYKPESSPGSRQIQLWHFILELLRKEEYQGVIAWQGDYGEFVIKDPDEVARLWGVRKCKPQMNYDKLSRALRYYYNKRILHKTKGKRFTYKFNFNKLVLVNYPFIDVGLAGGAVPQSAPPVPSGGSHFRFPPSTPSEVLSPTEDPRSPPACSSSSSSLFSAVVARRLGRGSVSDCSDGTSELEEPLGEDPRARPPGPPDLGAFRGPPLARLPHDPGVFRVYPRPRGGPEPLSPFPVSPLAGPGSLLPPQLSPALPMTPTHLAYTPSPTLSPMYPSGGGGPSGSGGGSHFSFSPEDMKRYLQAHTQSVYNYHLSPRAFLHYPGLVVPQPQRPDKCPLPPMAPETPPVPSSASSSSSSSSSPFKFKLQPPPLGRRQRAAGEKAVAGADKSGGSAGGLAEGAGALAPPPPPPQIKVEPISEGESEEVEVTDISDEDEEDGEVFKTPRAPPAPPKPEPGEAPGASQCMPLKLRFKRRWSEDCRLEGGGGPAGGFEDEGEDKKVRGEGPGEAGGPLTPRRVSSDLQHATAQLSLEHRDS
As to conditions: protein: recombinant; tags: N-terminal GST; dsDNA, one strand shown. The method in brief:
as §1

For the next test, the target named is T7, ETV3L (Homo sapiens, UniProt Q6ZN32 1-361).
T7 sequence: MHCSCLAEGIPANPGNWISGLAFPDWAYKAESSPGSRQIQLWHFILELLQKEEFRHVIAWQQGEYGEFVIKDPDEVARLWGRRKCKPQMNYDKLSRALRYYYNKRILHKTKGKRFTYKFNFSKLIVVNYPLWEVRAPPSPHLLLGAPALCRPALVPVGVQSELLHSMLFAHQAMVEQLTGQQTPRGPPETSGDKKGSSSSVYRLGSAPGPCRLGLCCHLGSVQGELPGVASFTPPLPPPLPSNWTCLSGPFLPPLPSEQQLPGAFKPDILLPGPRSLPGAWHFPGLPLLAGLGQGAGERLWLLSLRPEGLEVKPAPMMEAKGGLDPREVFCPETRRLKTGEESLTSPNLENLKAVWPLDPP
As to conditions: protein: recombinant; tags: N-terminal GST; dsDNA, one strand shown. The method in brief: as §1

The target of another test is T8, ETS2 (Homo sapiens, UniProt P15036 1-469).
T8 sequence: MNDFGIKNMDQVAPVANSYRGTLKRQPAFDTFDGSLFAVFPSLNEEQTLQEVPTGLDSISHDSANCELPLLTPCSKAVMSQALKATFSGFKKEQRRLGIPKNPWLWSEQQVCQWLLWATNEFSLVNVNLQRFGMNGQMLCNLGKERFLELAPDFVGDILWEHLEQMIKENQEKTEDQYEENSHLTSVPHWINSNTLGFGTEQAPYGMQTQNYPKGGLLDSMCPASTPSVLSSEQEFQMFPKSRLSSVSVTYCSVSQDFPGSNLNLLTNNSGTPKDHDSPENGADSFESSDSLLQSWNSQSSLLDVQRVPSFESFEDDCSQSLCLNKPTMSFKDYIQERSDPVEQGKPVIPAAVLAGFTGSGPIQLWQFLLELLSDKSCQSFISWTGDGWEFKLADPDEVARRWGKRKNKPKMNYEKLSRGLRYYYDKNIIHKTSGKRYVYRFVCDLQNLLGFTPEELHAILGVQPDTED
As to conditions: protein: recombinant; tags: N-terminal GST; dsDNA, one strand shown. An outline of the steps: as §1

The target in a further test is T9, SPDEF (Homo sapiens, UniProt O95238 1-335).
T9 sequence: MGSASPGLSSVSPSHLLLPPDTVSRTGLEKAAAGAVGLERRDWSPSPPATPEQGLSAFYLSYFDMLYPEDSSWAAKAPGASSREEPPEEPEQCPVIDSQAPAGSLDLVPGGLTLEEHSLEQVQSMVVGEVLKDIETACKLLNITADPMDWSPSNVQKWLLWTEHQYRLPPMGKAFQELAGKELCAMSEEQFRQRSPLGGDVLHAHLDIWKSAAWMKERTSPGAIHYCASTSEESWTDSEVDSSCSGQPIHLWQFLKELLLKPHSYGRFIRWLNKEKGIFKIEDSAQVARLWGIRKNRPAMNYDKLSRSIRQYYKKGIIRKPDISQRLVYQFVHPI
As to conditions: protein: recombinant; tags: N-terminal GST; dsDNA, one strand shown. An outline of the steps:
as §1

Another test deals with T10, ETV7 (Homo sapiens, UniProt Q9Y603 1-341).
T10 sequence: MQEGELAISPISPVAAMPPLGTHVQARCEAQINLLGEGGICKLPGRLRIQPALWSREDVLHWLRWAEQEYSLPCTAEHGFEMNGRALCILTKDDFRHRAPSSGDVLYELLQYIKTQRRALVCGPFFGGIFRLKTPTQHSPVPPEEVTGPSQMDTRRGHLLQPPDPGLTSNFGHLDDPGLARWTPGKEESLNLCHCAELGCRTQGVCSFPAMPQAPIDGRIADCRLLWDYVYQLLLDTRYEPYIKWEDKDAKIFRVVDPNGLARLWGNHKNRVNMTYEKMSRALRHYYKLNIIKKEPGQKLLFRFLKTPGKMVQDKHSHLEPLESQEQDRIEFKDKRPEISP
As to conditions: protein: recombinant; tags: N-terminal GST; dsDNA, one strand shown. An outline of the steps:
as §1

A further test has as its target T11, ELF5 (Homo sapiens, UniProt Q9UKW6-2 1-255).
T11 sequence: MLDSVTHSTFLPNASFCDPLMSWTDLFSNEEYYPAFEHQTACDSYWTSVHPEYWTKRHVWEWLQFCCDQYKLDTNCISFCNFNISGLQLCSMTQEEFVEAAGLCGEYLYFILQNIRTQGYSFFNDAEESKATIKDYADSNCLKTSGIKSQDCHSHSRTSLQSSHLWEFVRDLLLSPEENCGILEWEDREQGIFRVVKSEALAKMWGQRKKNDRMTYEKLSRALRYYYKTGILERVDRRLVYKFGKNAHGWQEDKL
As to conditions: protein: recombinant; tags: N-terminal GST; dsDNA, one strand shown. The method in brief:
as §1

Another test addresses T12, ETV3 (Homo sapiens, UniProt P41162-2 1-143).
T12 sequence: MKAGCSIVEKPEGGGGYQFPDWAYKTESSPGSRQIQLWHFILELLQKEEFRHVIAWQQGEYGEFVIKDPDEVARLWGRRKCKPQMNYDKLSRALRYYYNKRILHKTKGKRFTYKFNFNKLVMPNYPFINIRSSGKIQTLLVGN
As to conditions: protein: recombinant; tags: N-terminal GST; dsDNA, one strand shown. The method in brief: as §1

For a further test, the target named is ETV6 (Homo sapiens, UniProt P41212 1-452). As to conditions: protein: recombinant; tags: N-terminal GST; dsDNA, one strand shown. An outline of the steps:
as §1

Sequence of ETV1 (P50549 whole entry): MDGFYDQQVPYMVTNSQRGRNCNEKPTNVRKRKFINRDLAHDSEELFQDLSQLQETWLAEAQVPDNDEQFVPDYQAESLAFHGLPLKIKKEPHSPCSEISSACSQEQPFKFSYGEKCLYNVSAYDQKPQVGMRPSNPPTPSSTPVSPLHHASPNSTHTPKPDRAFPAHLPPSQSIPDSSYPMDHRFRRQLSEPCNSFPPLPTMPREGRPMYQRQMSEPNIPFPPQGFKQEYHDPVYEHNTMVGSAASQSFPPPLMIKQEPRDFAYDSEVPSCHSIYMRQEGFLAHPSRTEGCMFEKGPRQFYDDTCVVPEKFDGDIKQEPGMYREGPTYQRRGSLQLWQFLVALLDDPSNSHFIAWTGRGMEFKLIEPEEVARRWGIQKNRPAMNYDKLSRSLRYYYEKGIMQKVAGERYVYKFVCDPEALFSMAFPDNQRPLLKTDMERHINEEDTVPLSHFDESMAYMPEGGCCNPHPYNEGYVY
Sequence of ETV5 (P41161 whole entry): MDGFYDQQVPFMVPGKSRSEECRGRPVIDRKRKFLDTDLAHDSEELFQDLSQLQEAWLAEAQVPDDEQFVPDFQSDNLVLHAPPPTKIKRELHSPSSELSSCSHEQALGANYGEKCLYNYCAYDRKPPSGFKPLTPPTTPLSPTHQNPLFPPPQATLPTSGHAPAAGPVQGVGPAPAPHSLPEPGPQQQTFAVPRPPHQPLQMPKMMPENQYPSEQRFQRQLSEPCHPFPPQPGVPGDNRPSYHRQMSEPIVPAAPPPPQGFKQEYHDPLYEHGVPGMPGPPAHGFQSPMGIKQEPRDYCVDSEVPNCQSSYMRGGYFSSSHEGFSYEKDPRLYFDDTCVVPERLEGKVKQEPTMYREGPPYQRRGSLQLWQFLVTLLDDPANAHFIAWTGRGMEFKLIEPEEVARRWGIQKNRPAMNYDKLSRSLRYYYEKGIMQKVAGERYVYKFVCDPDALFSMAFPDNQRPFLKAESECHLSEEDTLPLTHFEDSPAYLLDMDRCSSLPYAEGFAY
Sequence of ELF4 (Q99607 whole entry): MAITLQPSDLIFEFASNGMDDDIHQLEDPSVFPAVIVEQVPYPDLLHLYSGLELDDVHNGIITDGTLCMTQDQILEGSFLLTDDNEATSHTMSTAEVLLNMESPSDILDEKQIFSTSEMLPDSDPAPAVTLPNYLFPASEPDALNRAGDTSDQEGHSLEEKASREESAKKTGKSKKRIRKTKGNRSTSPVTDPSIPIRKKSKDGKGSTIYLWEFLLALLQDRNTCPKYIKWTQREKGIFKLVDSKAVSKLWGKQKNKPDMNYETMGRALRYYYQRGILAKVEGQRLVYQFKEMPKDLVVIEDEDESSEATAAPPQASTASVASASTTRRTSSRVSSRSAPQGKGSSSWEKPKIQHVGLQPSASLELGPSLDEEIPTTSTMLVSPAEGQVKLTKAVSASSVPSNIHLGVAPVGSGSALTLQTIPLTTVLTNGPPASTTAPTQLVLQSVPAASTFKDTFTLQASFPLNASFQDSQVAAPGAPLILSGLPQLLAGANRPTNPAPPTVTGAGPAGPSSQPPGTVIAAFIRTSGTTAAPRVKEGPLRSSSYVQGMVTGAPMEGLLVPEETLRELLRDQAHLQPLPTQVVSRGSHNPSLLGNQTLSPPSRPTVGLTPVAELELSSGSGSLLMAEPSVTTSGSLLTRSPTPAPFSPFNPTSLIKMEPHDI
Sequence of ETV6 (P41212 whole entry): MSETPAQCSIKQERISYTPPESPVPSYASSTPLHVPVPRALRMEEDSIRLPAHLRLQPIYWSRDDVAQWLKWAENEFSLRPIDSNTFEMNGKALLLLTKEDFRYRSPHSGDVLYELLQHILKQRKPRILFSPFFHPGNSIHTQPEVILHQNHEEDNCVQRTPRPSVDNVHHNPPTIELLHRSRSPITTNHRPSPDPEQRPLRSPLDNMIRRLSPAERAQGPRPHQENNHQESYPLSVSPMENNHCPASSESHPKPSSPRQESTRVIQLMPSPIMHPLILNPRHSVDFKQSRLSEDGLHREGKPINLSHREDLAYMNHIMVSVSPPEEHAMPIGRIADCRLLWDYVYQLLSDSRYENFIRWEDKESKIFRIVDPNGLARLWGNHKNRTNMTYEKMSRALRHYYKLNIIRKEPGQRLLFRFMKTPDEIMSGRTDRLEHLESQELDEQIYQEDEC
Sequence of CRX (O43186 whole entry): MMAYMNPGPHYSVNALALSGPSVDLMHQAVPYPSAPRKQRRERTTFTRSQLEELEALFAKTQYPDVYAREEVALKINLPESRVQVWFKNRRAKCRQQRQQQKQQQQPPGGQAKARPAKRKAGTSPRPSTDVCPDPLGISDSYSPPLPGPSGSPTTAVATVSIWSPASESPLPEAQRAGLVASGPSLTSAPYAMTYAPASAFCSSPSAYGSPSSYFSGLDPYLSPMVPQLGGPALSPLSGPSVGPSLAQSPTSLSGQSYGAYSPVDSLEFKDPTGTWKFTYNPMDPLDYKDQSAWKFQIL
Sequence of HSF1 (Q00613 whole entry): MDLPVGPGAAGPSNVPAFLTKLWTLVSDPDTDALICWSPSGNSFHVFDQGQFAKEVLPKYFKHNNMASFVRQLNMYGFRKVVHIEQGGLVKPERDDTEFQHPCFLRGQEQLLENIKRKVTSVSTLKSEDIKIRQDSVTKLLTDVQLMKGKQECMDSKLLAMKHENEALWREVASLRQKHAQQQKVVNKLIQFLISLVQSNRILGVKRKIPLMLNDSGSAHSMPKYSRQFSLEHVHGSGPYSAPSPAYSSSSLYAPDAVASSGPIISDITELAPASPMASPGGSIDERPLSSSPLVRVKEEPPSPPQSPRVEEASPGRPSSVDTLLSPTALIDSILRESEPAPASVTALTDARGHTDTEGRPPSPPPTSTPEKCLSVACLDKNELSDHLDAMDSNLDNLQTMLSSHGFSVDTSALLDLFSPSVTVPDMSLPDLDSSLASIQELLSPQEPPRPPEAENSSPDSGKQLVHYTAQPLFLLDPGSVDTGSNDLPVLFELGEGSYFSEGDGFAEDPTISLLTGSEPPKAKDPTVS

Take ATCATC: the binding signal with FEV is 1.11 fold enrichment (6-mer frequency, TF over GST control); with ETV5, 1.1 fold enrichment (6-mer frequency, TF over GST control); with HSF1, 1.4 fold enrichment (6-mer frequency, TF over GST control); with SPIC it was 1.24 fold enrichment (6-mer frequency, TF over GST control); in the test with ELF4, 1.17 fold enrichment (6-mer frequency, TF over GST control); with ELK4, 1.31 fold enrichment (6-mer frequency, TF over GST control). Moreover, the binding signal with ETV2 was 1.21 fold enrichment (6-mer frequency, TF over GST control); with ELF3, 1.26 fold enrichment (6-mer frequency, TF over GST control); with CRX, 1.56 fold enrichment (6-mer frequency, TF over GST control); with ETV1 it was 1.12 fold enrichment (6-mer frequency, TF over GST control); with ERF it was 1.08 fold enrichment (6-mer frequency, TF over GST control); with ETV3L, 1.23 fold enrichment (6-mer frequency, TF over GST control). For the same sequence, the binding signal with ETS2 is 1.25 fold enrichment (6-mer frequency, TF over GST control); with SPDEF, 1.16 fold enrichment (6-mer frequency, TF over GST control); with ETV7, 1 fold enrichment (6-mer frequency, TF over GST control); with ELF5, 1.17 fold enrichment (6-mer frequency, TF over GST control); in the test with ETV3 it was 1.23 fold enrichment (6-mer frequency, TF over GST control); with ETV6, 1.1 fold enrichment (6-mer frequency, TF over GST control).
